# Bioassay records as filed in PubChem BioAssay.
# HepG2 tox – kills HepG2 cells in TGF-b inhibitor counter-screen; HepG2 CAGA-GFP viability, ATP luminescence, 18 h; Potency, µM (highest dose often 46.1 µM), usual class: cytotoxic; 410,000 tested, 0.76% active
#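 HepG2 CAGA-GFP cells (1000/well, DMEM with 1% FBS) received compound, then TGF-beta at 500 pg/mL final, and were incubated 18 hours at 37 degrees C. Viability was read by CellTiter-Glo luminescence. Media-only wells were set as complete cell-killing and DMSO as no toxicity.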
# HT1080-NT tox – kills 2HG-producing HT-1080-NT fibrosarcoma cells | HT-1080-NT fibrosarcoma viability, CellTiter-Glo ATP luminescence, 48 h | 360,000 tested, 1.6% active | Potency, µM (highest dose often 46.1 µM), actives largely listed as cytotoxic | AID 686970;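 also: NT is the 2HG producing partner of a matched IDH1 knockdown line; nearly all actives have a fitted effect of over 55% in size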
#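 Compounds were tested in concentration-response format on HT-1080-NT cells for 48 hours at 37 degrees C. Cell viability came from CellTiter-Glo luminescence; curves were classified by r2, response magnitude and activity.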
# TGFb inhibitor – blocks TGF-b signaling; HepG2 CAGA-GFP TGF-b/SMAD3 reporter, GFP fluorescence, 18 h; TGF-beta stimulated, 500 pg/mL final; 410,000 tested, 1.2% active; Potency, µM (doses to about 46.1 µM), hits mostly inhibitors; also: nearly all actives have a fitted effect of over 65% in size
#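 HEPG2 CAGA-GFP reporter cells (1000/well, DMEM with 1% FBS) received compounds, then recombinant TGF-beta at 500 pg/mL final for 18 hours at 37 degrees C. Per-cell GFP summed per well was normalised to unstimulated and stimulated DMSO controls before curve fitting.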
# Giardia killer – kills Giardia lamblia | Giardia lamblia trophozoite viability | activity change, % at 7.66 µM, hits read low | 340,000 tested, 0.15% active | AID 540267; in the data active = activity change below about -80%; inconclusive = between about -30% and that limit;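 also: parasites exposed to compound for two days anaerobically before the ATP read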
#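 Trophozoite viability was measured as ATP-dependent luminescence, read 15-30 min after reagent addition. Before that, parasites at 100 cells/well were exposed to compounds for 48 h, anaerobically, at 37 deg C.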
# IL1B secr inh – inflammasome signaling inhibition, IL-1 beta readout | THP-1 LPS/ATP IL-1B secretion, AlphaLISA, 16 h; stronger effect = lower value | activity change, % at 57.5 µM | 360,000 tested, 4.7% active | AID 743279; in the data active = activity change below about -50%; inconclusive = mostly about -30% to -49%
#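 THP-1 cells pretreated 1 hr with compounds (up to 57.5 uM final), then stimulated with LPS (250 ng/mL final) plus ATP (1.25 mM final); secreted IL-1B measured by AlphaLISA after 16 hr, decreased signal indicating inhibition.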
# HT1080 IDH1KD tx – HT-1080 IDH1 knockdown cell toxicity (counter line); HT-1080 IDH1 knockdown viability, ATP luminescence, 48 h; Potency, µM (doses to about 46.1 µM), most hits filed as cytotoxic; 360,000 tested, 2% active; AID 686971
#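 Luminescent ATP read-out (CellTiter-Glo, 10 min at room temperature) after 48 h compound exposure at 37 °C gave viability of IDH1-knockdown HT-1080 cells. Activity was normalised to DMSO and cell-free wells, then fitted as concentration-response curves.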
# Hits are given with their value; . = inactive; ? = inconclusive; / = no result shown; ! = a repeat was not active; [ ] = another dose, or the depositor's remark. Rows were chosen to be rich in hits. Some 6.5% of all compounds tested hit in one or more screens of this group. Unless noted, calls follow the shape of the dose curve; as a rule, active = well fitted curve in the direction sought with a large enough effect; inconclusive = small, poorly fitted or top-dose-only effect, or another doubt; inactive = no such curve, though single readings can be large; an effect the other way counts as inactive or inconclusive.
SMILES,HepG2 tox,HT1080-NT tox,TGFb inhibitor,Giardia killer,IL1B secr inh,HT1080 IDH1KD tx
CN(C)CCOC(=O)C1(c2ccccc2)CCCC1,.,.,.,.,.,.
Nc1c(C(=O)CSc2n[nH]c(-c3ccccc3Br)n2)c(=O)[nH]c(=O)n1C1CC1,.,.,.,.,.,.
CC(Oc1ccccc1)C(=O)Nc1ccc(S(=O)(=O)N2CCN(C)CC2)cc1 (configuration not stated),.,.,.,.,.,.
Cn1cc(CN2CCCC(CO)(Cc3ccccc3)C2)c2ccccc21 (configuration not stated),.,?,.,.,-58.9,?
COc1ccc(NC(=O)c2cccc(C#N)c2)cc1NS(=O)(=O)c1ccc(F)cc1,.,.,.,.,.,.
O=C(Nc1ccc(Cl)cc1C(F)(F)F)c1cc(S(=O)(=O)N2CCOCC2)ccc1F,.,/,.,/,/,/
CCOc1ccc(CCN2C(=O)C(=O)N([C@@H](CC(C)C)CN3CCC[C@@H]3CN3C(=O)C(=O)NC[C@@H]3Cc3ccccc3)C[C@@H]2CC(C)C)cc1,.,?,10µM,.,?,?
COc1ccc(/C=C/C(=O)C23CC4CC(CC(C4)C2)C3)cc1CN1CCOCC1,.,?,?,.,-188.9,?
Cc1cc(O)c(Sc2ncn[nH]2)cc1NS(=O)(=O)c1ccc(Cl)cc1,.,.,.,.,.,.
O=C(/C=C/c1ccc(Cl)cc1Cl)NCCSCc1ccccc1,.,.,.,.,-96,.
CC(=O)Nc1cccc(-c2nc3ccccc3s2)c1,.,.,.,.,.,.
O=c1nc(/C=C/c2cccn2-c2ccc([N+](=O)[O-])cc2)cc(C(F)(F)F)[nH]1,.,.,.,.,.,.
Cc1cccc(OCC(O)CN2CCNCC2)c1 (configuration not stated),.,.,.,.,.,.
Cc1ccc(S(=O)(=O)CC(=O)N2CC(C)OC(C)C2)cc1 (configuration not stated),.,.,.,.,.,.
O=C1C(Sc2ccccc2)=C[C@@]2(O)CC[C@@H](O)[C@]1(Sc1ccccc1)[C@H]2O,/,?,/,/,-80,?
CCOc1cccc(-c2cc(C(=O)N/N=C/c3ccc(OC)c(CN4CCOCC4)c3)c3ccccc3n2)c1,.,?,.,.,.,?
COc1ccc(-c2csc(C)n2)cc1,.,.,.,.,.,.
O=C(CNC(=S)N(CCCN1CCOCC1)Cc1cccs1)NC1CCCC1,.,.,.,.,.,.
CNc1nc(-c2ccc3c(c2)CCN3S(=O)(=O)c2ccccc2)c(C)s1,.,.,.,.,.,?
CCCCCc1ccc(OCCCC[n+]2ccccc2)c(CCCCC)c1,.,23.1µM,?,.,-92.8,8.2µM
COc1ccc(CCN(Cc2cc3cccc(C)c3[nH]c2=O)C(=O)NC2CCCCC2)cc1OC,.,.,.,.,-68,.
O=[N+]([O-])c1ccc(NN=Cc2ccc(O)cc2)nc1,.,.,.,.,.,.
COc1cc(OC)c(OC)cc1CCC(C)NCCC(c1ccccc1)c1ccccc1 (configuration not stated),11µM,?,14µM,.,-65,?
COc1ccc(/C=C/C(=O)c2ccc3ccccc3c2O)cc1CN1CCOCC1,.,.,.,.,-67.5,.
Cc1c(-n2c(CN3C(=O)c4ccccc4C3=O)nc3ccccc3c2=O)c(=O)n(-c2ccccc2)n1C,.,.,.,.,.,.
SMILES,HepG2 tox,HT1080-NT tox,TGFb inhibitor,Giardia killer,IL1B secr inh,HT1080 IDH1KD tx
COc1ccc(Cl)cc1NC(=S)N(CCN1CCOCC1)C1CCN(C(C)=O)CC1,.,.,.,.,.,.
CN(C)CCCNc1nc(-c2ccc(Cl)cc2)nc2ccccc12,.,?,?,.,-62,?
CC(C)(C)c1ccc(C(=O)Nc2ccc(C(=O)NCc3cccnc3)cc2)cc1,.,1.64µM,.,.,.,1.03µM
O=[N+]([O-])c1cc(S(=O)(=O)Nc2ccccc2)ccc1N1CCN(c2ccccc2)CC1,.,?,?,.,-64,?
COc1cc(NC(C)CCCN)c2ncccc2c1 (configuration not stated),.,16µM,?,.,.,?
O=S(=O)(CCSc1nc2ccccc2s1)c1nc2ccccc2s1,.,20.6µM,?,.,-100.0,20.6µM
Clc1ccc(N=c2ssnc2Cl)cc1,.,.,14µM,.,-85,.
Cn1nc(C(=O)OCc2ccc(F)cc2)c2ccccc2c1=O,.,.,.,.,.,.
O=[N+]([O-])c1cc2c(cc1C=Nc1ccccc1)OCO2,.,.,.,?,.,.
O=C(NC1CCN(Cc2ccccc2)CC1)c1ccc2c(c1)[nH]c(=O)n2Cc1ccc(F)cc1,.,15µM,?,.,-77,.
Cc1ncoc1C(=O)N1CCc2c([nH]c3ccccc23)C1C1CCCCC1 (configuration not stated),.,.,.,.,.,.
CCNC(=S)N/N=C/c1ccccc1[N+](=O)[O-],.,.,.,.,.,.
CCS(=O)(=O)CCSc1nc2ccccc2s1,.,.,.,.,.,.
COc1ccc(C)cc1NC(=O)c1nnn(Cc2cccc(F)c2)c1N,.,?,.,.,.,4.1µM
Cc1cccc(NC(=O)C2CC(=O)N(c3ccccc3)C2)c1C (configuration not stated),.,.,.,.,.,.
COc1ccc(S(=O)(=O)Nc2cccc(S(=O)(=O)N3CCCCCC3)c2)cc1,.,.,.,.,.,.
COCCNC(=S)N/N=C(\C)c1ccccc1O,.,.,5.62µM,?,?,.
CCCCOC(=O)c1ccc(NC(=O)c2ccccc2OC)cc1,.,.,.,.,.,.
CCCCN(CCCNC(=O)CN1N=C(c2ccc(C)cc2)CCC1=O)c1ccccc1,.,/,13µM,/,/,/
CC1CCC(C(C)C)C(OC(=O)Cn2c(-c3ccc(F)cc3)[n+](C)c3ccccc32)C1 (configuration not stated),.,18µM,8.9µM,.,-101,10µM
CCOC(=O)c1c(C)[nH]c(C(=O)OCc2c(C)noc2C)c1C,.,.,.,.,.,.[9.24 µM]
CCc1ccc(-n2c(SCc3ccccc3Cl)nc3[nH]ncc3c2=O)cc1,.,/,?,/,/,/
CC(=O)C(=Cc1ccc(-c2ccccc2)cc1)C(=O)c1ccccc1,/,15µM,/,/,-112,23µM
